Reference: the supplement of paper PMC6555819

Legend:
Test in all cases: PBM binding z-score (relative to random genomic background probes); higher = stronger binding; sequences stand for … in GC…GCGATTGACAGCGTAGAATGAAGG
[1] = tested on: FXR:RXRa (NR concentration 270 nM, RXRa partner concentration 90 nM)
Procedure, shortened: (§1)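 Ligand-free nuclear receptor dimers were applied to custom Agilent 4×180K protein-binding microarrays whose double-stranded probes carried direct-repeat seeds, single-nucleotide variants, half-site ablations and random human genomic background sequences in 34-nt variable regions. Incubation lasted 1 h. Binding z-scores were computed against the random background probes from regression-normalized fluorescence.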

[2] = tested on: LXRa:RXRa (NR concentration 270 nM, RXRa partner concentration 90 nM)
Procedure, shortened: as §1

[3] = tested on: LXRa homodimer (NR concentration 270 nM)
Procedure, shortened: as §1

[4] = tested on: LXRb:RXRa (NR concentration 270 nM, RXRa partner concentration 90 nM)
Procedure, shortened: as §1

[5] = tested on: LXRb homodimer (NR concentration 270 nM)
Procedure, shortened: as §1

[6] = tested on: PPARa:RXRa (NR concentration 270 nM, RXRa partner concentration 90 nM)
Procedure, shortened: as §1

[7] = tested on: PPARg:RXRa (NR concentration 180 nM, RXRa partner concentration 90 nM)
Procedure, shortened: as §1

[8] = tested on: PPARg:RXRa 270nM:90nM, anti-RXR (NR concentration 270 nM, RXRa partner concentration 90 nM)
Procedure, shortened: as §1

[9] = tested on: PPARg:RXRa 30nM:10nM, anti-RXR (NR concentration 30 nM, RXRa partner concentration 10 nM)
Procedure, shortened: as §1

[10] = tested on: PPARg:RXRa 90nM:30nM, anti-RXR (NR concentration 90 nM, RXRa partner concentration 30 nM)
Procedure, shortened: as §1

[11] = tested on: PPARg:RXRa DBDmut IVT, anti-RXR (DBD mutation: RXRa K156A/R161A, NR concentration 270 nM, RXRa partner concentration 90 nM)
Procedure, shortened: as §1

[12] = tested on: PPARg:RXRa IVT, anti-PPARg (NR concentration 270 nM, RXRa partner concentration 90 nM)
Procedure, shortened: as §1

[13] = tested on: PPARg DBDmut:RXRa IVT, anti-PPARg (DBD mutation: PPARg1 K132A/R137A, NR concentration 270 nM, RXRa partner concentration 90 nM)
Procedure, shortened: as §1

[14] = tested on: PPARg DBDmut IVT, anti-PPARg (DBD mutation: PPARg1 K132A/R137A, NR concentration 270 nM)
Procedure, shortened: as §1

[15] = tested on: PPARg homodimer (NR concentration 180 nM)
Procedure, shortened: as §1

[16] = tested on: PXR:RXRa (NR concentration 270 nM, RXRa partner concentration 90 nM)
Procedure, shortened: as §1

[17] = tested on: PXR homodimer (NR concentration 270 nM)
Procedure, shortened: as §1

[18] = tested on: RARa:RXR (NR concentration 270 nM, RXRa partner concentration 90 nM)
Procedure, shortened: as §1

[19] = tested on: RARa homodimer (NR concentration 270 nM)
Procedure, shortened: as §1

[20] = tested on: RARb:RXRa (NR concentration 270 nM, RXRa partner concentration 90 nM)
Procedure, shortened: as §1

Sequence	PBM binding z-score [1]	PBM binding z-score [2]	PBM binding z-score [3]	PBM binding z-score [4]	PBM binding z-score [5]	PBM binding z-score [6]	PBM binding z-score [7]	PBM binding z-score [8]	PBM binding z-score [9]	PBM binding z-score [10]	PBM binding z-score [11]	PBM binding z-score [12]	PBM binding z-score [13]	PBM binding z-score [14]	PBM binding z-score [15]	PBM binding z-score [16]	PBM binding z-score [17]	PBM binding z-score [18]	PBM binding z-score [19]	PBM binding z-score [20]
TCTTGTAGACCAAGCAGGTTAAGAAAGCCTGAGT	0.286	0.184	-0.371	-0.086	-0.534	0.881	-0.307	1.12	2.54	1.77	1.69	0.677	-0.0357	-0.21	-0.226	0.504	0.118	0.56	-0.3	0.219
ATCTCTAGGTAACAAGTTCAATGAAAGAGAGGAC	1.38	1.5	1.01	1.42	1.28	2.44	2.44	2.87	1.22	2.61	3.6	3.31	1.41	1.75	1.45	2.68	3.18	1.75	1.83	2.18
CCCGACAGGTGAGAAGGTAACTCAGCCTCGATTA	-0.0059	0.3	0.072	0.291	-0.434	0.726	0.396	0.584	-0.2	0.0512	0.828	0.811	-0.905	-0.776	0.497	-0.281	-0.233	-0.0407	0.0144	0.749
TCAAGTTGGTCAAAGGTCACACACTCGAAATGCG	6.18	5.75	3.72	5.56	1.33	6.41	11.2	9.6	10	10.6	3.5	6.22	1.33	1.21	5.18	5.91	1.87	7.41	2.74	5.12
ATCGAAAGGTTGAAGGTGAGTATACCCACCCGAA	0.788	1.06	-0.269	0.741	0.0854	2.36	1.68	1.92	0.761	1.52	-0.526	0.764	0.619	0.928	0.699	1.06	-0.0881	1.79	0.177	1.66
CGTCCAAGGTGAATGCTAGGTCAGTGAAAGCATT	0.506	1.19	0.158	0.617	-0.905	1.73	0.352	0.668	-0.499	0.352	2.03	2.41	-0.677	-0.549	0.968	0.776	-0.645	1.8	-0.245	2.42
TCATGTAGATCAATAGAGGTTAAGAAAGTGCGCT	1.01	3.41	0.701	1.95	0.112	1.83	0.225	1.59	3.1	1.96	2.25	0.891	0.493	0.436	0.475	3.08	0.426	1.85	0.825	1.02
GCTGGTTGGTCAGTAAAAGGTCACACACCGGTCG	3.32	4.46	4.47	4.09	1.04	4.38	2.91	4.89	2.71	4.59	0.091	2.51	0.438	0.205	3.78	5.07	1.42	6.03	2.87	4.3
CCGACTGGGGCAAGGTTTCCATAACGCACAGCCA	-0.141	-0.322	-0.44	-0.321	-0.889	0.606	2.28	2.75	0.608	1.97	2.98	3.2	-0.0108	-1.24	0.216	-0.725	-0.351	-0.351	-0.575	0.592
TCTATTAGTTGAAGGGCATCCGACGAGTCCGTTT	0.895	0.85	0.486	0.661	0.284	0.934	0.123	2.03	3.75	2.78	2.32	0.399	0.276	0.308	1.24	0.775	1.03	0.683	1.77	1.24
GCTTGTAGATCAAGGTTAAGAATGACTAAGCTAA	0.096	0.324	-0.618	0.368	-0.604	1.37	1.3	1.95	0.416	1.72	1.74	0.924	0.367	0.28	-0.624	0.546	-0.428	0.94	-0.617	0.932
CCAACTGGGCCAAAGGTCATTGATTCCAATGCTC	4.93	4.78	3.93	4.85	0.383	6.66	12.4	10.4	10.8	11.4	5.49	7	0.378	1.89	3.57	5.33	1.49	6.04	0.958	4.35
ATCGAAAGGTCGAGGTGAGTATAGAGAAAGGGAA	4.21	3.57	0.072	2.77	0.504	4.79	3.78	3.66	1.28	2.62	0.752	2.38	0.636	0.688	1.8	2.49	0.362	3.37	0.75	4.18
CCTACTGGGCCAAATAGGTCATTGATGCCGATAA	1.09	1.66	0.941	1.91	-0.592	3.18	2.07	2.92	0.838	2.18	4.31	4.63	0.236	-0.456	1.27	1.88	0.588	2.32	0.564	2.23
GATACAGGGTCAGCTAGAGGCCAGAGTATGGAAA	4.81	2.75	-0.32	2.6	-0.659	4.53	3.81	3.35	0.742	2.06	1.03	2.29	0.139	0.0351	3.5	3.49	-0.262	4.85	0.574	4.22
ACAGGCAGGTGAGTGAAGGTAACTCAGCTGGACG	0.139	-0.0924	-0.455	-0.499	-0.66	0.119	0.199	-0.206	-0.505	-0.636	0.549	0.264	-0.867	-0.655	-0.302	-0.384	-0.354	-0.019	-0.662	0.283
CGTCCAAGGTCAGAGAGGTGAGTGAATGCCGAGT	4.98	3.29	0.18	2.43	0.0466	4.06	2.73	2.95	0.53	1.78	2.79	3.19	-0.199	-0.145	3.3	3.15	1.96	3.43	0.424	4.78
GGAACGAGGGCAGGTTGATAGCAGAGTTTGATGG	0.204	0.00952	-0.393	0.00491	-0.45	0.686	0.674	0.307	-0.182	0.0591	2.17	1.68	-0.931	-0.47	0.542	0.273	0.636	0.164	0.17	1.87
CTACCAGGGTGAACAAGGTCGTTGATTACTATTC	0.789	1.46	0.0612	1.76	-0.454	2.41	0.951	1.28	0.0757	0.507	1.3	1.86	0.284	-0.282	1.61	3.12	0.95	2.67	-0.135	1.42
AGTCAAAGTTAAGGACGAGGTAACGTAAAGCACG	-0.0625	-0.031	-0.464	-0.186	-0.644	0.245	0.85	0.357	0.301	0.179	-0.606	0.576	-0.425	0.362	-0.757	-0.127	0.18	1.19	0.205	0.889
AGAACGAGGGCAATGAGTTGATAGCACGGGTGGC	0.227	0.258	-0.336	-0.187	-0.464	1.14	1.4	0.948	0.0396	0.43	3.48	2.48	0.306	0.0167	0.0111	1.54	2.95	0.443	0.212	2.04
CTACCAAGGGGAACAAGGTCGTTGATTACTATTC	0.208	0.398	0.166	1.28	-0.298	1.24	0.284	0.325	0.0626	0.258	0.796	0.857	-0.93	0.266	0.795	1.46	1.29	1.16	-0.123	0.601
CATACTAGGTCAAGAGGTCAAAGTCCGCTTCCCG	7.24	6.42	7.38	5.6	2.49	6.35	8.96	7.68	5.59	7.65	7.37	7.69	4.46	2.98	5.59	6.4	2.53	7.53	3.07	5.67
TGAATGAGGTTAAAGATCATGGAACGTGGCGTCG	3.15	2.8	-0.213	1.93	-0.192	4.81	6.66	6.58	4.73	6.88	1.79	3.19	0.0999	-0.204	0.9	2.49	0.119	3.73	0.174	2.04
CCTCGGAGGACAGAAGGTCATAGCTGTCCGCTTT	2.89	3.44	1.4	2.23	-0.526	3.17	0.58	1.68	-0.379	0.915	0.177	0.772	-1.55	-1.54	2.13	3.22	0.225	3.55	0.138	3.5
TCAGAGAGGTGAAGGTAACTCAGGTACGCAGTCG	1.22	2.12	-0.198	0.909	-0.432	2.27	1.23	2.64	3.84	3.09	3.17	2.38	0.0231	-0.235	0.67	0.893	-0.409	1.49	-0.115	2.07
TCTGGTTGGTCACGGAGGTCACACACGACGGGTA	3.5	3.63	2.85	3.58	1.47	3.99	3.13	3.7	2.69	3.15	1.74	3.7	1.34	1.67	4.27	4.9	2.06	4.93	2	4
CATACAGGTTCAGCTAGGCCAGAGTAGGGACGGC	0.788	1.03	-0.0766	0.293	-0.03	1.21	0.629	0.338	-0.155	0.0738	-0.2	0.213	0.171	0.0145	0.268	0.759	0.121	0.691	-0.0156	1.44
TATTGTAGATCAAGCAGGTTAAGAAAGCCTGAGT	-0.385	0.0261	-0.0497	-0.0709	0.0382	0.359	-0.08	0.334	0.0668	0.218	0.302	1.02	0.542	0.816	0.0743	0.218	-0.248	0.378	0.348	-0.0192
